# The sample as a whole holds a higher share of the strongest signals than the screen did.
# B1: PNA (Arachis hypogaea), P02872 (protein)
# chain: MKPFCVFLTFFLLLAASSKKVDSAETVSFNFNSFSEGNPAINFQGDVTVLSNGNIQLTNLNKVNSVGRVLYAMPVRIWSSATGNVASFLTSFSFEMKDIKDYDPADGIIFFIAPEDTQIPAGSIGGGTLGVSDTKGAGHFVGVEFDTYSNSEYNDPPTDHVGIDVNSVDSVKTVPWNSVSGAVVKVTVIYDSSTKTLSVAVTNDNGDITTIAQVVDLKAKLPERVKFGFSASGSLGGRQIHLIRSWSFTSTLITTTRRSIDNNEKKIMNMASA
# How the values were obtained:
# Test in all cases: glycan array binding signal (z-score within array); higher = stronger binding
# Settings in all cases: glycan notation: IUPAC condensed, linker removed
# [1] = molecular target: Glc(a1-6)Glc(a1-6)Glc(a1-6)Glc
# How it was run: (§1)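 Columns mapping to the same glycan were averaged after glycan names were converted to IUPAC-condensed notation. The data come from 3228 arrays in the Consortium for Functional Glycomics database, limited to those with an available protein sequence. Binding is reported as a within-array Z-score averaged across arrays of one protein sequence and across linkers.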
# [2] = molecular target: Glc(b1-4)Glc(b1-4)Glc(b1-4)Glc(b1-4)Glc(b1-4)Glc(b1-4)Glc(b1-4)Glc(b1-4)Glc
# How it was run: as §1
# [3] = molecular target: Glc(b1-4)Glc(b1-4)Glc(b1-4)Glc(b1-4)Glc(b1-4)Glc(b1-4)Glc(b1-4)Glc(b1-4)Glc(b1-4)Glc
# How it was run: as §1
# [4] = molecular target: Glc(b1-4)Glc(b1-4)Glc(b1-4)Glc(b1-4)Glc(b1-4)Glc(b1-4)Glc(b1-4)Glc(b1-4)Glc(b1-4)Glc(b1-4)Glc
# How it was run: as §1
# [5] = molecular target: Glc(b1-4)Glc(b1-4)Glc(b1-4)Glc(b1-4)Glc(b1-4)Glc(b1-4)Glc(b1-4)Glc(b1-4)Glc(b1-4)Glc(b1-4)Glc(b1-4)Glc
# How it was run: as §1
# [6] = molecular target: Glc(b1-4)Glc(b1-4)Glc(b1-4)Glc(b1-4)Glc(b1-4)Glc(b1-4)Glc(b1-4)Glc(b1-4)Glc(b1-4)Glc(b1-4)Glc(b1-4)Glc(b1-4)Glc
# How it was run: as §1
# [7] = molecular target: GlcA(b1-3)Gal
# How it was run: as §1
# [8] = molecular target: GlcA3S(b1-3)Gal(b1-4)GlcNAc(b1-2)Man
# How it was run: as §1
# [9] = molecular target: GlcNAc(b1-2)Gal(b1-3)GalNAc
# How it was run: as §1
# [10] = molecular target: GlcNAc(b1-2)Man(a1-3)[GlcNAc(b1-2)Man(a1-6)]Man(b1-4)GlcNAc(b1-4)GlcNAc
# How it was run: as §1
# [11] = molecular target: GlcNAc(b1-3)Gal(b1-4)GlcNAc(b1-2)Man(a1-3)[GlcNAc(b1-3)Gal(b1-4)GlcNAc(b1-2)Man(a1-6)]Man(b1-4)GlcNAc(b1-4)GlcNAc
# How it was run: as §1
# [12] = molecular target: GlcNAc(b1-3)Gal(b1-4)GlcNAc(b1-2)Man(a1-3)[GlcNAc(b1-3)Gal(b1-4)GlcNAc(b1-2)Man(a1-6)]Man(b1-4)GlcNAc(b1-4)[Fuc(a1-6)]GlcNAc
# How it was run: as §1
# [13] = molecular target: GlcNAc(b1-3)Gal(b1-4)GlcNAc(b1-3)Gal(b1-4)GlcNAc(b1-3)Gal(b1-4)GlcNAc(b1-3)Gal(b1-4)GlcNAc(b1-2)[GlcNAc(b1-3)Gal(b1-4)GlcNAc(b1-3)Gal(b1-4)GlcNAc(b1-3)Gal(b1-4)GlcNAc(b1-3)Gal(b1-4)GlcNAc(b1-6)]Man(a1-6)[GlcNAc(b1-3)Gal(b1-4)GlcNAc(b1-3)Gal(b1-4)GlcNAc(b1-3)Gal(b1-4)GlcNAc(b1-3)Gal(b1-4)GlcNAc(b1-2)Man(a1-3)]Man(b1-4)GlcNAc(b1-4)[Fuc(a1-6)]GlcNAc
# How it was run: as §1
# [14] = molecular target: GlcNAc(b1-3)Gal(b1-4)GlcNAc(b1-6)[Gal(b1-3)]GalNAc
# How it was run: as §1
# [15] = molecular target: GlcNAc(b1-3)[GlcNAc(b1-6)]Gal
# How it was run: as §1
# [16] = molecular target: GlcNAc(b1-3)[GlcNAc(b1-6)]Gal(b1-4)GlcNAc(b1-3)[GlcNAc(b1-6)]Gal(b1-4)GlcNAc(b1-3)Gal(b1-4)Glc
# How it was run: as §1
# [17] = molecular target: GlcNAc(b1-4)GlcNAc
# How it was run: as §1
# [18] = molecular target: GlcNAc(b1-4)GlcNAc(b1-4)GlcNAc(b1-4)GlcNAc
# How it was run: as §1
# [19] = molecular target: HexA(a1-3)GalNAc4S(b1-4)GlcA(b1-3)GalNAc4S(b1-4)GlcA(b1-3)GalNAc4S(b1-4)GlcA(b1-3)GalNAc4S(b1-4)GlcA(b1-3)GalNAc4S(b1-4)GlcA(b1-3)GalNAc4S(b1-4)GlcA(b1-3)GalNAc4S
# How it was run: as §1
# [20] = molecular target: Man(a1-2)Man(a1-6)[Man(a1-3)]Man(a1-6)[Man(a1-2)Man(a1-2)Man(a1-3)]Man(b1-4)GlcNAc(b1-4)GlcNAc
# How it was run: as §1
# [21] = molecular target: Neu5Ac(a2-3)Gal
# How it was run: as §1
# [22] = molecular target: Neu5Ac(a2-3)Gal(b1-3)GalNAc(b1-3)Gal(a1-4)Gal(b1-4)Glc
# How it was run: as §1
# [23] = molecular target: Neu5Ac(a2-3)Gal(b1-3)GlcNAc(b1-2)Man(a1-3)[Neu5Ac(a2-3)Gal(b1-3)GlcNAc(b1-2)Man(a1-6)]Man(b1-4)GlcNAc(b1-4)GlcNAc
# How it was run: as §1
# [24] = molecular target: Neu5Ac(a2-3)Gal(b1-3)[Neu5Ac(a2-3)Gal(b1-4)]GlcNAc
# How it was run: as §1
# [25] = molecular target: Neu5Ac(a2-3)Gal(b1-3)[Neu5Ac(a2-6)]GalNAc
# How it was run: as §1
# [26] = molecular target: Neu5Ac(a2-3)Gal(b1-4)GlcNAc(b1-2)Man(a1-3)[Neu5Ac(a2-3)Gal(b1-4)GlcNAc(b1-2)Man(a1-6)]Man(b1-4)GlcNAc(b1-4)GlcNAc
# How it was run: as §1
# [27] = molecular target: Neu5Ac(a2-3)Gal(b1-4)GlcNAc(b1-2)Man(a1-3)[Neu5Ac(a2-3)Gal(b1-4)GlcNAc(b1-2)Man(a1-6)]Man(b1-4)GlcNAc(b1-4)[Fuc(a1-6)]GlcNAc
# How it was run: as §1
# [28] = molecular target: Neu5Ac(a2-3)Gal(b1-4)[Fuc(a1-3)]GlcNAc6S
# How it was run: as §1
# [29] = molecular target: Neu5Ac(a2-3)Gal(b1-4)[Qui(a1-3)]GlcNAc(b1-3)Gal
# How it was run: as §1
# [30] = molecular target: Neu5Ac(a2-3)GalNBz(b1-4)GlcNAc
# How it was run: as §1
# [31] = molecular target: Neu5Ac(a2-3)[GalNAc(b1-4)]Gal(b1-3)GalNAc(b1-4)[Neu5Ac(a2-3)]Gal(b1-4)Glc
# How it was run: as §1
# [32] = molecular target: Neu5Ac(a2-3)[GalNAc(b1-4)]Gal(b1-4)GlcNAc
# How it was run: as §1
# [33] = molecular target: Neu5Ac(a2-6)Gal(b1-4)GlcNAc(b1-2)Man(a1-3)[Neu5Ac(a2-6)Gal(b1-4)GlcNAc(b1-2)Man(a1-6)]Man(b1-4)GlcNAc(b1-4)[Fuc(a1-6)]GlcNAc
# How it was run: as §1
# [34] = molecular target: Neu5Ac(a2-6)Gal(b1-4)GlcNAc(b1-3)[Neu5Ac(a2-6)Gal(b1-4)GlcNAc(b1-6)]Gal(b1-4)Glc
# How it was run: as §1
# [35] = molecular target: Neu5Ac(b2-3)Gal(b1-4)Glc
# How it was run: as §1
# [36] = molecular target: Neu5Ac9Ac(a2-3)Gal(b1-4)GlcNAc
# How it was run: as §1
# [37] = molecular target: Neu5Ac9Ac(a2-3)Gal(b1-4)[Fuc(a1-3)]GlcNAc
# How it was run: as §1
# [38] = molecular target: Neu5Gc(a2-6)GalNAc
# How it was run: as §1
# [39] = molecular target: Xyl(b1-4)Xyl(b1-4)Xyl(b1-4)Xyl(b1-4)Xyl(b1-4)Xyl
# How it was run: as §1
binder,measurement,setting,value
B1,glycan array binding signal (z-score),[1],-0.136
same,glycan array binding signal (z-score),[2],0.924
same,glycan array binding signal (z-score),[3],1.4
same,glycan array binding signal (z-score),[4],2.88
same,glycan array binding signal (z-score),[5],1.98
same,glycan array binding signal (z-score),[6],2.23
same,glycan array binding signal (z-score),[7],-0.167
same,glycan array binding signal (z-score),[8],-0.368
same,glycan array binding signal (z-score),[9],-0.177
same,glycan array binding signal (z-score),[10],-0.143
same,glycan array binding signal (z-score),[11],0.227
same,glycan array binding signal (z-score),[12],0.22
same,glycan array binding signal (z-score),[13],1.96
same,glycan array binding signal (z-score),[14],5.04
same,glycan array binding signal (z-score),[15],-0.195
same,glycan array binding signal (z-score),[16],2.02
same,glycan array binding signal (z-score),[17],-0.113
same,glycan array binding signal (z-score),[18],-0.195
same,glycan array binding signal (z-score),[19],-0.195
same,glycan array binding signal (z-score),[20],-0.178
same,glycan array binding signal (z-score),[21],-0.171
same,glycan array binding signal (z-score),[22],-0.112
same,glycan array binding signal (z-score),[23],-0.061
same,glycan array binding signal (z-score),[24],-0.21
same,glycan array binding signal (z-score),[25],-0.176
same,glycan array binding signal (z-score),[26],-0.148
same,glycan array binding signal (z-score),[27],-0.306
same,glycan array binding signal (z-score),[28],-0.225
same,glycan array binding signal (z-score),[29],-0.195
same,glycan array binding signal (z-score),[30],-0.195
same,glycan array binding signal (z-score),[31],-0.195
same,glycan array binding signal (z-score),[32],-0.138
same,glycan array binding signal (z-score),[33],-0.21
same,glycan array binding signal (z-score),[34],-0.195
same,glycan array binding signal (z-score),[35],-0.195
same,glycan array binding signal (z-score),[36],-0.073
same,glycan array binding signal (z-score),[37],-0.195
same,glycan array binding signal (z-score),[38],-0.162
same,glycan array binding signal (z-score),[39],-0.195
